The results in this text go back to article PMC7862700, “An all-to-all approach to the identification of sequence-specific readers for epigenetic DNA modifications on cytosine”.

Assay in all cases: DAPPL (digital affinity profiling via proximity ligation, sequencing); 10 mM Tris-HCl pH 7.5, 50 mM NaCl, 1 mM DTT, 4% glycerol, room temperature, 30 min; GST-TFs on glutathione beads, 16-mer random dsDNA library, 0.1% formaldehyde crosslink after washing; high values mean tight binding
Common to all, as to settings: protein: recombinant; tags: N-terminal GST; dsDNA, one strand shown

One test has as its target T1, ERF (Homo sapiens, UniProt P50548 1-548).
T1 sequence: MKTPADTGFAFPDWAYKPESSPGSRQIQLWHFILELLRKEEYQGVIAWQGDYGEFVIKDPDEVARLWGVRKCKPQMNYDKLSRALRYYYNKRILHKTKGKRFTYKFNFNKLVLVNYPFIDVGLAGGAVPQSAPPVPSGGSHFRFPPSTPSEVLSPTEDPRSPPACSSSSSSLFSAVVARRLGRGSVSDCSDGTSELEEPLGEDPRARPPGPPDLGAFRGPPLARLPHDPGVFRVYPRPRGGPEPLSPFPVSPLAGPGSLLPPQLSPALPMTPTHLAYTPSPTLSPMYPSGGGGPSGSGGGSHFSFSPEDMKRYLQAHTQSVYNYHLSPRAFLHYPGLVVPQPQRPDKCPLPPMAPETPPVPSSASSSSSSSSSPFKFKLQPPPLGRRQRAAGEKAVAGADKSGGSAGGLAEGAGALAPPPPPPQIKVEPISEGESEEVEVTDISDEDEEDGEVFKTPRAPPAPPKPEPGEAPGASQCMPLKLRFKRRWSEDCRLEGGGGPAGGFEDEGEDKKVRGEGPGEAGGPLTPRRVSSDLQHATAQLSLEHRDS
The method in brief:
(§1)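 Human transcription factors carrying a GST fusion were produced in yeast, bound to glutathione beads, tagged with DNA barcodes and pooled together with a tag-only sample. Each pool was held with 200 nmole of a random double-stranded 16-mer DNA library in Tris/NaCl/DTT/glycerol buffer for 30 min at room temperature, then washed, crosslinked in 0.1% formaldehyde, proximity-ligated with BsaI/T4 ligase (1 h, 37 °C), PCR-amplified and sequenced on an Illumina NextSeq500. Binding signal is the read frequency of each hexamer for a given factor divided by its frequency in the tag-only sample.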

Another test deals with T2, ETV3L (Homo sapiens, UniProt Q6ZN32 1-361).
T2 sequence: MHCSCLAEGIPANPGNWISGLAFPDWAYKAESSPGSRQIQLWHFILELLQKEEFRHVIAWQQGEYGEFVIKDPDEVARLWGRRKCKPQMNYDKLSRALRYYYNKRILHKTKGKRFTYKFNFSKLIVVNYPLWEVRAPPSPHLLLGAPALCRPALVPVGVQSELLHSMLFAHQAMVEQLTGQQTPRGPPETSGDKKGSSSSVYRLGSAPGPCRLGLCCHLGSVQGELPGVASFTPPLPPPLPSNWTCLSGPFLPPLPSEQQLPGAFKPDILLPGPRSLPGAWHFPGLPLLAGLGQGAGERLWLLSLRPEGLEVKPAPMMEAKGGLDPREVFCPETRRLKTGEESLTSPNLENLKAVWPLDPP
An outline of the steps:
as §1

In another test the target is T3, ETS2 (Homo sapiens, UniProt P15036 1-469).
T3 sequence: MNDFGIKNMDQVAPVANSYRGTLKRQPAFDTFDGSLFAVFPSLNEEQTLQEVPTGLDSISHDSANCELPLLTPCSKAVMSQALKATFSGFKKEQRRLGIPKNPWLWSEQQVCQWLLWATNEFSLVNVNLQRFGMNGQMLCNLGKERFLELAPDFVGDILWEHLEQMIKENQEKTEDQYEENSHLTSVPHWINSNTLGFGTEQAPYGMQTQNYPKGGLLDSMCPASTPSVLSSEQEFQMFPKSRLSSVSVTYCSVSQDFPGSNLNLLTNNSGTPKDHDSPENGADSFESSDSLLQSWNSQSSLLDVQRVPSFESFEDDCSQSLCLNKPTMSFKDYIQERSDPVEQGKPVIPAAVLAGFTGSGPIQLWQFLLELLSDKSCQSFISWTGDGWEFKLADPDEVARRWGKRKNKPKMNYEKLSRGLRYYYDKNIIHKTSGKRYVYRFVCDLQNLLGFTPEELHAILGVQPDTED
The method in brief: as §1

In another test the target is T4, SPDEF (Homo sapiens, UniProt O95238 1-335).
T4 sequence: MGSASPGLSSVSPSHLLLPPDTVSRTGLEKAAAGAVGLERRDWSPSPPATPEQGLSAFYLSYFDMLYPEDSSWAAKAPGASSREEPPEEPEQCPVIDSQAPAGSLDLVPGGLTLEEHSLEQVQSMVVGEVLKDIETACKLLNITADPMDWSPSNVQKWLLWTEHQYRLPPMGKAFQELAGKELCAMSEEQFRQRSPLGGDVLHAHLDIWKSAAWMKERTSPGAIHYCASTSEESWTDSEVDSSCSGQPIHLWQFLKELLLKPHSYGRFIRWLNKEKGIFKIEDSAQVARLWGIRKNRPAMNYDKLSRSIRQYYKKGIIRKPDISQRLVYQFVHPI
An outline of the steps: as §1

A further test addresses T5, ETV7 (Homo sapiens, UniProt Q9Y603 1-341).
T5 sequence: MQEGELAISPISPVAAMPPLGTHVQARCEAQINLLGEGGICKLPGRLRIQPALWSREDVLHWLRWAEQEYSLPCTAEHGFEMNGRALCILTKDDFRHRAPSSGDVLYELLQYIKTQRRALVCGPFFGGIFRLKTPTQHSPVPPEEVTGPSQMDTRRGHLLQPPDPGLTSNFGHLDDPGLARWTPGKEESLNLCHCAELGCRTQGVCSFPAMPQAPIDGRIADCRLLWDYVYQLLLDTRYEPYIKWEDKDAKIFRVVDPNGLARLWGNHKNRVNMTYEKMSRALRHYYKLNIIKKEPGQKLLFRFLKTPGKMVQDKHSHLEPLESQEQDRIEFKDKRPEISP
An outline of the steps:
as §1

The target in the next test is T6, ELF5 (Homo sapiens, UniProt Q9UKW6-2 1-255).
T6 sequence: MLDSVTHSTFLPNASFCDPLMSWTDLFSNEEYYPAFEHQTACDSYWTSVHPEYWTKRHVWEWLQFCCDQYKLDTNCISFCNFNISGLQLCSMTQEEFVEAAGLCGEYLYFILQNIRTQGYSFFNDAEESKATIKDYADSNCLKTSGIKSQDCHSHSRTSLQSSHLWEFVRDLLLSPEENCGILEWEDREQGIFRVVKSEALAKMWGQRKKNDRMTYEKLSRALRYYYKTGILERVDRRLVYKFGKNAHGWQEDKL
The method in brief: as §1

The target in a further test is T7, ETV3 (Homo sapiens, UniProt P41162-2 1-143).
T7 sequence: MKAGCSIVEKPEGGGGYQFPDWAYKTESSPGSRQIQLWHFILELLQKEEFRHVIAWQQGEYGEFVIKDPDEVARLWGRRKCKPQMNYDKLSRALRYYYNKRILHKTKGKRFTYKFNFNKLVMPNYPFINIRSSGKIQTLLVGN
The method in brief: as §1

A further test addresses ETV6 (Homo sapiens, UniProt P41212 1-452). An outline of the steps:
as §1

Chain of ETV6 (P41212 whole entry): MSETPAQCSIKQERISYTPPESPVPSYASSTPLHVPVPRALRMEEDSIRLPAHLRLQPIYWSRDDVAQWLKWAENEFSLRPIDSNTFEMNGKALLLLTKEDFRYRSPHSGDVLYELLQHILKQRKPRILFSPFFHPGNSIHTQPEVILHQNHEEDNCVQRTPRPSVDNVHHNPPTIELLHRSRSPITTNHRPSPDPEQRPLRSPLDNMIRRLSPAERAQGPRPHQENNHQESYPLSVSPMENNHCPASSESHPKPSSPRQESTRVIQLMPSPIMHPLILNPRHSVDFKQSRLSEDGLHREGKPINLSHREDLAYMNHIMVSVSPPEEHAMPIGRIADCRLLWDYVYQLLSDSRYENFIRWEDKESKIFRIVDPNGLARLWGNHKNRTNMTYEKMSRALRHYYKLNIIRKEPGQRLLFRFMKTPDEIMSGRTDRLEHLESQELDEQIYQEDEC

Take AAAGGT: the binding signal with ERF is 1.07 fold enrichment (6-mer frequency, TF over GST control); in the test with ETV3L it was 1.03 fold enrichment (6-mer frequency, TF over GST control); with ETS2, 1.04 fold enrichment (6-mer frequency, TF over GST control); with SPDEF, 1.11 fold enrichment (6-mer frequency, TF over GST control); with ETV7, 1.07 fold enrichment (6-mer frequency, TF over GST control); with ELF5, 1.01 fold enrichment (6-mer frequency, TF over GST control). Moreover, the binding signal with ETV3 was 1.05 fold enrichment (6-mer frequency, TF over GST control); with ETV6, 1.11 fold enrichment (6-mer frequency, TF over GST control).

Turning to TGGTAT, the binding signal in the test with ERF is 1.34 fold enrichment (6-mer frequency, TF over GST control); in the test with ETV3L it was 1.37 fold enrichment (6-mer frequency, TF over GST control); with ETS2, 1.33 fold enrichment (6-mer frequency, TF over GST control); in the test with SPDEF, 1.42 fold enrichment (6-mer frequency, TF over GST control); in the test with ETV7, 1.35 fold enrichment (6-mer frequency, TF over GST control); with ELF5, 1.37 fold enrichment (6-mer frequency, TF over GST control). Also, the binding signal was 1.28 fold enrichment (6-mer frequency, TF over GST control) in the test with ETV3 and 1.31 fold enrichment (6-mer frequency, TF over GST control) with ETV6.

Regarding TTTGTC, the binding signal with ERF is 1.23 fold enrichment (6-mer frequency, TF over GST control); with ETV3L it was 1.32 fold enrichment (6-mer frequency, TF over GST control); with ETS2 it was 1.24 fold enrichment (6-mer frequency, TF over GST control); in the test with SPDEF, 1.14 fold enrichment (6-mer frequency, TF over GST control); with ETV7, 1.35 fold enrichment (6-mer frequency, TF over GST control); in the test with ELF5, 1.22 fold enrichment (6-mer frequency, TF over GST control). Moreover, the binding signal is 1.29 fold enrichment (6-mer frequency, TF over GST control) with ETV3 and 1.17 fold enrichment (6-mer frequency, TF over GST control) with ETV6.

Turning to TTGCTA, the binding signal was 1.37 fold enrichment (6-mer frequency, TF over GST control) with ERF; 1.35 fold enrichment (6-mer frequency, TF over GST control) with ETV3L; 1.33 fold enrichment (6-mer frequency, TF over GST control) with ETS2; 1.31 fold enrichment (6-mer frequency, TF over GST control) with SPDEF; 1.37 fold enrichment (6-mer frequency, TF over GST control) with ETV7; 1.21 fold enrichment (6-mer frequency, TF over GST control) with ELF5. Further, the binding signal with ETV3 is 1.28 fold enrichment (6-mer frequency, TF over GST control); with ETV6, 1.23 fold enrichment (6-mer frequency, TF over GST control).

With ACTGGC, the binding signal with ERF was 1.18 fold enrichment (6-mer frequency, TF over GST control); with ETV3L, 1.18 fold enrichment (6-mer frequency, TF over GST control); in the test with ETS2, 1.11 fold enrichment (6-mer frequency, TF over GST control); with SPDEF, 1.04 fold enrichment (6-mer frequency, TF over GST control); with ETV7 it was 1.21 fold enrichment (6-mer frequency, TF over GST control); with ELF5, 1.04 fold enrichment (6-mer frequency, TF over GST control). Further, the binding signal with ETV3 is 1.07 fold enrichment (6-mer frequency, TF over GST control); in the test with ETV6 it was 1.15 fold enrichment (6-mer frequency, TF over GST control).

CGTTCA: the binding signal with ERF was 1.2 fold enrichment (6-mer frequency, TF over GST control); in the test with ETV3L it was 1.25 fold enrichment (6-mer frequency, TF over GST control); in the test with ETS2, 1.12 fold enrichment (6-mer frequency, TF over GST control); with SPDEF it was 1.14 fold enrichment (6-mer frequency, TF over GST control); with ETV7, 1.07 fold enrichment (6-mer frequency, TF over GST control); with ELF5, 1.08 fold enrichment (6-mer frequency, TF over GST control). The binding signal is 1.12 fold enrichment (6-mer frequency, TF over GST control) in the test with ETV3 and 1.19 fold enrichment (6-mer frequency, TF over GST control) in the test with ETV6.

With GCTACC, the binding signal with ERF was 1.31 fold enrichment (6-mer frequency, TF over GST control); with ETV3L, 1.15 fold enrichment (6-mer frequency, TF over GST control); with ETS2 it was 1.22 fold enrichment (6-mer frequency, TF over GST control); with SPDEF, 1.22 fold enrichment (6-mer frequency, TF over GST control); with ETV7 it was 1.27 fold enrichment (6-mer frequency, TF over GST control); with ELF5, 1.24 fold enrichment (6-mer frequency, TF over GST control). Moreover, the binding signal is 1.24 fold enrichment (6-mer frequency, TF over GST control) in the test with ETV3 and 1.16 fold enrichment (6-mer frequency, TF over GST control) in the test with ETV6.
